The source of these data is the supplement of paper PMC6658780.

Structures are written as SMILES. Structures can show the parent of a compound that is named as a salt. ± gives the standard deviation of the averaged measurements.

The first assay deals with Escherichia coli ATCC BAA-2469. In words: percent growth inhibition of drug + antibiotic vs DMSO control; higher = more growth inhibition. The following applies: antibiotic (0.125x MIC): ciprofloxacin; 7 µM. As to the method:
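Prestwick drugs tested at 20 uM and 7 uM with an antibiotic at 0.125x MIC (16 mg/L when MIC >128 mg/L) against E. coli ATCC BAA-2469 (NDM-1) in CAMHB, 384-well plates, duplicate runs. Percent growth inhibition was computed from OD600 (24 h minus 0 h) relative to DMSO wells. Drug + DMSO-only wells are also given. […]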
On to `O=C1c2c(O)ccc(O)c2C(=O)c2c(NCCNCCO)ccc(NCCNCCO)c21` [Mitoxantrone dihydrochloride], for which the percent growth inhibition came to 6.59 ± 1.5%.
Same read-out and setting: with `C[C@H]1[C@H](NC(=O)/C(=N\OC(C)(C)C(=O)O)c2csc(N)n2)C(=O)N1S(=O)(=O)O` [Aztreonam] the figure was 0.0872 ± 14%; with `CC(=O)OC[C@H]1O[C@@H]([S-])[C@H](OC(C)=O)[C@@H](OC(C)=O)[C@@H]1OC(C)=O.CCP(CC)CC.[Au+]` [Auranofin], 9.1 ± 0.77%; with `Nc1nc(O)c2ncn(CCC(CO)CO)c2n1` [Penciclovir], 7.81 ± 16%.
Same read-out and setting: with `CC(C)(C)C(=O)OCOC(=O)[C@@H]1N2C(=O)[C@@H](/N=C/N3CCCCCC3)[C@H]2SC1(C)C` [Pivmecillinam hydrochloride] the figure was 2.89 ± 3.3%; with `COC(=O)N/N=C/c1c[n+]([O-])c2ccccc2[n+]1[O-]` [Carbadox], 35.21 ± 0.15%; with `CO[C@H]1/C=C/O[C@@]2(C)Oc3c(C)c(O)c4c(O)c(c(/C=N/N5CCN(C)CC5)c(O)c4c3C2=O)NC(=O)/C(C)=C\C=C\[C@H](C)[C@H](O)[C@@H](C)[C@@H](O)[C@@H](C)[C@H](OC(C)=O)[C@@H]1C` [Rifampicin], 13.5 ± 3.6%.
`Cc1nnc(NS(=O)(=O)c2ccc(N)cc2)s1` [Sulfamethizole]: the percent growth inhibition turned out to be 9.62 ± 10%.

Still in this assay, the particulars now being: antibiotic (0.125x MIC): ciprofloxacin; 20 µM.
As to `O=C1c2c(O)ccc(O)c2C(=O)c2c(NCCNCCO)ccc(NCCNCCO)c21` [Mitoxantrone dihydrochloride], the percent growth inhibition came out at 52.9 ± 1.9%.
Take `CC(=O)OC[C@H]1O[C@@H]([S-])[C@H](OC(C)=O)[C@@H](OC(C)=O)[C@@H]1OC(C)=O.CCP(CC)CC.[Au+]` [Auranofin]: the percent growth inhibition is 19.5 ± 6.6%.
Same read-out and setting: in the case of `Nc1nc(O)c2ncn(CCC(CO)CO)c2n1` [Penciclovir] it was -2.9 ± 7.2%; in that of `COC(=O)N/N=C/c1c[n+]([O-])c2ccccc2[n+]1[O-]` [Carbadox], 68.9 ± 6.1%.
On the same count and under the same terms, in the case of `CO[C@H]1/C=C/O[C@@]2(C)Oc3c(C)c(O)c4c(O)c(c(/C=N/N5CCN(C)CC5)c(O)c4c3C2=O)NC(=O)/C(C)=C\C=C\[C@H](C)[C@H](O)[C@@H](C)[C@@H](O)[C@@H](C)[C@H](OC(C)=O)[C@@H]1C` [Rifampicin] it was 101 ± 2.1%; in that of `Cc1nnc(NS(=O)(=O)c2ccc(N)cc2)s1` [Sulfamethizole], 4.47 ± 6%.
With `N=C(NCCCCCCNC(=N)NC(=N)Nc1ccc(Cl)cc1)NC(=N)Nc1ccc(Cl)cc1` [Chlorhexidine], the percent growth inhibition came to 103 ± 3.8%.

Still in this assay, the particulars now being: antibiotic (0.125x MIC): gentamicin; 7 µM.
In the case of `C[C@H]1[C@H](NC(=O)/C(=N\OC(C)(C)C(=O)O)c2csc(N)n2)C(=O)N1S(=O)(=O)O` [Aztreonam], the percent growth inhibition was determined as 24.6 ± 5.5%.
Take `Cn1c(=O)c2c(ncn2C)n(C)c1=O` [Caffeine]: the percent growth inhibition turned out to be 1.53 ± 7.1%.
Still for that read-out and setting: with `CO/N=C(\C(=O)N[C@@H]1C(=O)N2C(C(=O)O)=C(COC(N)=O)CS[C@H]12)c1ccco1` [Cefuroxime sodium salt] the figure was -0.221 ± 4.4%; with `OCCN1CCN(CCCN2c3ccccc3Sc3ccc(C(F)(F)F)cc32)CC1` [Fluphenazine dihydrochloride], 1.67 ± 0.74%.
Still for that read-out and setting: in the case of `NS(=O)(=O)c1cc2c(cc1C(F)(F)F)NC(Cc1ccccc1)NS2(=O)=O` (stereo not given) [Bendroflumethiazide] it was -0.966 ± 1.2%; in that of `COC(=O)N/N=C/c1c[n+]([O-])c2ccccc2[n+]1[O-]` [Carbadox], 46.5 ± 17%; in that of `COc1ccccc1OCC(O)CO` (stereo not given) [Guaifenesin], 2.34 ± 2.3%.
As to `COc1cc(NS(=O)(=O)c2ccc(N)cc2)nc(OC)n1` [Sulfadimethoxine], the percent growth inhibition was determined as 1.55 ± 1.5%.
For the compound `Cc1c(N(C)C)c(=O)n(-c2ccccc2)n1C` [Amidopyrine], the percent growth inhibition amounted to 0.636 ± 5.5%.
The same measure, in the same setting: in the case of `Nc1nnc(-c2cccc(Cl)c2Cl)c(N)n1` [Lamotrigine] it was 7.06 ± 4.8%.
For the compound `Oc1c(Cl)cc(Cl)c(Cl)c1Cc1c(O)c(Cl)cc(Cl)c1Cl` [Hexachlorophene], the percent growth inhibition was 21.4 ± 16%.
On the same count and under the same terms, in the case of `CCN(CC)CCNC(=O)c1cc(Br)c(N)cc1OC` [Bromopride] it was 1.42 ± 2.4%.

Still in this assay, the particulars now being: antibiotic (0.125x MIC): gentamicin; 20 µM.
In the case of `C[C@H]1[C@H](NC(=O)/C(=N\OC(C)(C)C(=O)O)c2csc(N)n2)C(=O)N1S(=O)(=O)O` [Aztreonam], the percent growth inhibition was determined as 81.2 ± 19%.
Same read-out and setting: with `COC(=O)N/N=C/c1c[n+]([O-])c2ccccc2[n+]1[O-]` [Carbadox] the figure was 85 ± 3.9%.
Consider `Cc1c(OCC(F)(F)F)ccnc1C[S+]([O-])c1nc2ccccc2[nH]1` (stereo not given) [Lansoprazole], for which the percent growth inhibition stood at 12.5 ± 18%.
As to `N=C(NCCCCCCNC(=N)NC(=N)Nc1ccc(Cl)cc1)NC(=N)Nc1ccc(Cl)cc1` [Chlorhexidine], the percent growth inhibition stood at 112 ± 19%.

Still in this assay, the particulars now being: antibiotic (0.125x MIC): meropenem; 7 µM.
Regarding `C[C@H]1[C@H](NC(=O)/C(=N\OC(C)(C)C(=O)O)c2csc(N)n2)C(=O)N1S(=O)(=O)O` [Aztreonam], the percent growth inhibition was determined as 14.9 ± 16%.
With `CC(=O)OC[C@H]1O[C@@H]([S-])[C@H](OC(C)=O)[C@@H](OC(C)=O)[C@@H]1OC(C)=O.CCP(CC)CC.[Au+]` [Auranofin], the percent growth inhibition came out at 7.8 ± 5.3%.
On the same count and under the same terms, in the case of `COC(=O)N/N=C/c1c[n+]([O-])c2ccccc2[n+]1[O-]` [Carbadox] it was 39.9 ± 16%; in that of `Nc1nc(=S)c2ncn([C@@H]3O[C@H](CO)[C@@H](O)[C@H]3O)c2[nH]1` [Thioguanosine], 34.2 ± 1.9%.
On the same count and under the same terms, in the case of `COc1ccccc1OCC(O)CO` (stereo not given) [Guaifenesin] it was -4.21 ± 1.2%.

Still in this assay, the particulars now being: antibiotic (0.125x MIC): meropenem; 20 µM.
Regarding `CC(=O)OC[C@H]1O[C@@H]([S-])[C@H](OC(C)=O)[C@@H](OC(C)=O)[C@@H]1OC(C)=O.CCP(CC)CC.[Au+]` [Auranofin], the percent growth inhibition turned out to be 19.3 ± 14%.
Same read-out and setting: in the case of `COC(=O)N/N=C/c1c[n+]([O-])c2ccccc2[n+]1[O-]` [Carbadox] it was 78.3 ± 7.7%.
As for `Nc1nc(=S)c2ncn([C@@H]3O[C@H](CO)[C@@H](O)[C@H]3O)c2[nH]1` [Thioguanosine], the percent growth inhibition was 81.6 ± 9.8%.
Still for that read-out and setting: with `N=C(NCCCCCCNC(=N)NC(=N)Nc1ccc(Cl)cc1)NC(=N)Nc1ccc(Cl)cc1` [Chlorhexidine] the figure was 99.2 ± 1.6%.
